Several values for one entry are separate records, joined by “and”; a condition that tells them apart may be missing. Equal values may be shown once. Inconclusive results are not listed. A call without a number means that no potency is given here. Activity calls are given as the source filed them. Unless noted, the call rests on the fitted dose curve.
Test: qHTS assay for small molecule disruptors of the mitochondrial membrane potential - cell viability (AID 720634); further: nearly all actives have a fitted effect of over 20% in size
Conditions: HepG2 viability, ATP luminescence (CellTiter-Glo), 1 h; series mostly up to 83.2 µM
Outline: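 Cytotoxicity was quantified from ATP content by CellTiter-Glo luminescence in the same wells as the MMP dye read-out. HepG2 (2,000 cells/well) were plated overnight and exposed to compounds for 1 hr at 37 C.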
Potency means the concentration at half of the fitted maximal effect.

| SMILES | Potency |
| --- | --- |
| O=C1CCc2cc(OCCCCc3nnnn3C3CCCCC3)ccc2N1 | inactive |
| CCCNCCC | inactive |
| CC(C(=O)O)c1ccc2c(c1)[nH]c1ccc(Cl)cc12 (stereo not drawn) | inactive |
| C#C[C@]1(OC(C)=O)CC[C@H]2[C@@H]3CCC4=C[C@@H](OC(C)=O)CC[C@@H]4[C@H]3CC[C@@]21C | inactive |
| Nc1nc(-c2ccccc2)cs1 | inactive |
| CC1(C)[C@@H](O)CC[C@]2(C)[C@H]3C(=O)C=C4[C@@H]5C[C@@](C)(C(=O)O)CC[C@]5(C)CC[C@@]4(C)[C@]3(C)CC[C@@H]12 | inactive |
| COc1cccc2c1C(=O)c1c(O)c3c(c(O)c1C2=O)C[C@@](O)(C(C)=O)C[C@@H]3O[C@H]1C[C@H](N)[C@H](O)[C@H](C)O1 | inactive |
| CCc1cccc(CC)c1NC(=O)CN(CC(=O)O)CC(=O)O | inactive |
| Cc1c(C)c2c(c(C)c1OC(=O)c1cccnc1)CC[C@@](C)(CCC[C@H](C)CCC[C@H](C)CCCC(C)C)O2 | inactive |
| CN1CCC[C@@H]1CCO[C@](C)(c1ccccc1)c1ccc(Cl)cc1 | inactive |
| O=c1oc2cc(O)ccc2c2oc3cc(O)ccc3c12 | inactive |
| Clc1ccnc(Cl)n1 | inactive |
| CNc1ccc([N+](=O)[O-])cc1 | inactive |
| CCOC(=O)c1ccc(C2CCC(NC[C@H](O)COc3ccc(O)c(NS(C)(=O)=O)c3)CC2)cc1 (stereo partly drawn) | inactive |
| CN(C)c1ccc(C(=C2C=CC(=[N+](C)C)C=C2)c2ccc(N(C)C)cc2)cc1 | 54.2 µM (active) |
| CCC(C)[O-].CCC(C)[O-].CCOC(=O)/C=C(/C)[O-].[Al+3] | inactive |

| SMILES | Potency |
| --- | --- |
| CCCCCCCCCCCCCC[N+](C)(C)Cc1ccccc1 | 62.1 µM (active) |
| C#C[C@]1(O)CC[C@H]2[C@@H]3[C@H](C)CC4=C(CCC(=O)C4)[C@H]3CC[C@@]21C | inactive |
| Nc1cc(Cl)c(O)c(Cl)c1 | inactive |
| Cc1ccc(O)c(O)c1 | inactive |
| Cc1ccc(C)cc1 | inactive |
| CN1CCN2c3ccccc3Cc3ccccc3C2C1 (stereo not drawn) | inactive |
| O=C(c1ccc(O)c(O)c1)c1ccc(O)cc1O | inactive |
| O=C1NC(=O)[C@@H]2CC=CC[C@H]12 | inactive |
| CC(C)(C)c1ccc(C(O)CCCN2CCC(C(O)(c3ccccc3)c3ccccc3)CC2)cc1 (stereo not drawn) | inactive |
| Cc1cc(=O)oc2cc(O)cc(O)c12 | inactive |
| COC1=C(OC)C(=O)C(CCCCCCCCCCO)=C(C)C1=O | inactive |
| Cc1ccc(O)c(N)c1 | inactive |
| COC(C)=O | inactive |
| CN1CCN(Cc2cc(-c3ccc4[nH]c(=O)oc4c3)co2)[C@@H](c2ccc(F)cc2)C1 | inactive |
| C/C=C/C=C/COC(=O)C(C)C | inactive |

Test: qHTS assay for small molecule disruptors of the mitochondrial membrane potential (AID 720635; active means well fitted inhibition curve with a large enough effect in the signal ratio in the repeat runs; the % refers to the signal ratio)
Conditions: HepG2 mitochondrial membrane potential, Mito-MPS dye ratio; series mostly up to 83.2 µM
Outline: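 HepG2 cells (2,000/well) attached overnight at 37C, then took compound for 1 hr at 37C, 5% CO2. Mito-MPS dye was added for 30 min; fluorescence was read at 490/535 nm (monomers) and 540/590 nm (aggregates).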

| SMILES | Potency |
| --- | --- |
| CCCNCCC | inactive |
| COC(=O)C1=C(C)NC(C)=C(C(=O)OCCN2CCN(C(c3ccccc3)c3ccccc3)CC2)C1c1cccc([N+](=O)[O-])c1 (stereo not drawn) | 10.6 µM (active) |
| C#C[C@]1(OC(C)=O)CC[C@H]2[C@@H]3CCC4=C[C@@H](OC(C)=O)CC[C@@H]4[C@H]3CC[C@@]21C | 13.3 µM (active) |
| CC1(C)[C@@H](O)CC[C@]2(C)[C@H]3C(=O)C=C4[C@@H]5C[C@@](C)(C(=O)O)CC[C@]5(C)CC[C@@]4(C)[C@]3(C)CC[C@@H]12 | 23.7 µM (active) and 67.8 µM (active) |
| COc1cccc2c1C(=O)c1c(O)c3c(c(O)c1C2=O)C[C@@](O)(C(C)=O)C[C@@H]3O[C@H]1C[C@H](N)[C@H](O)[C@H](C)O1 | 1.5 µM (active) and 4.35 µM (active) |
| CCc1cccc(CC)c1NC(=O)CN(CC(=O)O)CC(=O)O | inactive |
| O=c1oc2cc(O)ccc2c2oc3cc(O)ccc3c12 | 58.6 µM (active) |
| O=C1c2ccccc2C(=O)N1SC1CCCCC1 | 54.4 µM (active) and 48.6 µM (active) |
| CN(C)c1ccc(C(=C2C=CC(=[N+](C)C)C=C2)c2ccc(N(C)C)cc2)cc1 | 139 nM (active) and 30.5 nM (active) and 68.6 nM (active) |
| CCC(C)[O-].CCC(C)[O-].CCOC(=O)/C=C(/C)[O-].[Al+3] | inactive |
| CCCCCCCCCCCCCC[N+](C)(C)Cc1ccccc1 | 11.9 µM (active) and 27.7 µM (active) |
| Oc1cc(Cl)cc(Cl)c1Cl | 4.97 µM (active) |
| Nc1cc(Cl)c(O)c(Cl)c1 | 7.7 µM (active) |
| Cc1ccc(C)cc1 | inactive |
| O=C(c1ccc(O)c(O)c1)c1ccc(O)cc1O | 3.85 µM (active) |
| O=C1NC(=O)[C@@H]2CC=CC[C@H]12 | inactive |
| Cc1cc(=O)oc2cc(O)cc(O)c12 | 61.3 µM (active) |
| Cc1cc(C(C#N)c2ccc(Cl)cc2)c(Cl)cc1NC(=O)c1cc(I)cc(I)c1O (stereo not drawn) | 2.37 µM (active) |
| CC[C@H](C)COC(=O)/C=C/c1ccc(N=Cc2ccc(OC)cc2)cc1 | 30.6 µM (active) |
| COC(C)=O | inactive |
| CN1CCN(Cc2cc(-c3ccc4[nH]c(=O)oc4c3)co2)[C@@H](c2ccc(F)cc2)C1 | 14.8 µM (active) |
| C/C=C/C=C/COC(=O)C(C)C | inactive |

— PubChem BioAssay (Tox21)
